Structures are written as SMILES. This is part of a sample that, as a whole, favours compounds with a hit. Of some 83,000 tested, about 20% had one in any assay.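 A percent growth of 40 corresponds to 60% growth inhibition; 0 means no net growth; -100 means all cells died. Active threshold: below 10.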 Active and inactive are the calls of the source.

The experiment concerns U251 CNS. Nature of the experiment: NCI-60 one-dose screen, 48 h (100 = growth as untreated, 0 = no growth, -100 = all killed). The conditions noted are these: 10 µM unless noted.
Consider `COc1ccccc1-c1nc2ccc3[nH]ncc3c2c2c1CCCC2`, for which the growth was 96.7% (inactive).
As to `O=c1ccc2nc(-c3ccccc3)nn(-c3ccccn3)c-2c1`, the growth is 94.4% (inactive).
As for `Nc1ncc(-c2ccc3ncnc(N4CCc5cc(F)c(Cl)cc54)c3c2)cc1C=O`, the growth was 48.5% (inactive).
The same measure for `C#Cc1ccc(NC(=O)Cc2ccc(/C=C/C(=O)c3nccn3C)cc2)cc1`: 15.1% (inactive); for `CCCCN(CCC#N)C(N)=O`: 107% (inactive); for `COc1ccc(-c2cn(Cc3ccc4c(Br)cc(Br)c(O)c4n3)nn2)cc1`: 97.3% (inactive).
For the molecule `CCc1ccc(Cc2cnc(NC(=O)c3cc(C)oc3C)s2)cc1`, the growth was 33.3% (inactive).
In the case of `COc1cc(/C=C/c2cc(/C=C/c3ccc(O)c(OC)c3)n(C(=O)Nc3ccc(C)cc3C)n2)ccc1O`, the growth is -12.3% (active).
The same measure for `Clc1nc(N2CCC[N+]3(CC2)CC[N+]2(CCCNCC2)CC3)nc(N2CCC[N+]3(CC2)CC[N+]2(CCCNCC2)CC3)n1` (centres undefined): 91.7% (inactive).
The same measure for `O=S(=O)(Nc1ccc(Br)cc1)c1ccc(-c2cnc(C3CC3)o2)cc1`: 24.9% (inactive).
As to `O=C1N/C(=N/N=C(c2ccccc2)c2ccccc2)S/C1=C\c1ccc(Br)cc1`, the growth was 91.3% (inactive).
The value for `COc1cc(OCc2cccc(-c3ccc4c(c3)OCCO4)c2C)cc(OC)c1C=O` was 85.6% (inactive).
The same measure for `COC(=O)c1c(C)nc(C)c2c1C(=O)C(Br)=C(NCCCCO)C2=O`: 72.1% (inactive).
The same measure for `COc1ccc(CNc2c3ccccc3nc3ccccc23)cc1OC`: 23.2% (inactive); for `COc1cc(/C=C/C(=O)c2ccc(-n3cc(CN4CCN(c5cc6c(cc5F)c(=O)c(C(=O)O)cn6C5CC5)CC4)nn3)cc2)cc(OC)c1OC`: 68.4% (inactive).
As to `CCCCCC(C)(O)C(C(=O)O)c1ccccc1` (centres undefined), the growth was 99.2% (inactive).
With `C[C@@H]1N=C(c2ccc(Cl)cc2Cl)Nc2nc3ccccn3c2C1=O`, the growth was 41.4% (inactive).
The value for `O=C(Nc1ccccc1)Nc1ccccc1CNc1nc(Nc2ccc(OCCN3CCCC3)cc2)ncc1Cl` was 38.7% (inactive).
The same measure for `COc1ccc(S(=O)(=O)N(C)c2oc(-c3ccc(Cl)cc3)nc2C#N)cc1`: 81.1% (inactive); for `COc1cccc(C(=O)Nc2cccc(NC(=O)c3ccccn3)c2)c1`: 109% (inactive); for `CS(=O)(=O)c1ccc(/C(=N/NC(N)=S)c2ccc(F)cc2)cc1`: 107% (inactive).
The same measure for `CSc1nc(N)c2c(n1)NC(c1ccccc1)C1CCc3ccccc3C1=N2` (centres undefined): 68.2% (inactive); for `COc1cccc(CNc2nnc(C)c(C)n2)c1O`: 99.1% (inactive); for `COc1ccc(NC(=O)CSc2oc(-c3ccccc3)nc2S(=O)(=O)c2ccc(Cl)cc2)c(OC)c1`: 50.6% (inactive).
For the molecule `O=C(c1ccc(F)cc1)C1CCN(CCn2c(=O)[nH]c3ccccc3c2=O)CC1`, the growth is 101% (inactive).
The same measure for `CC(=O)OCC(=O)O[C@@H]1C[C@]2(C(C)C)O[C@@]1(C)[C@@H]1CC[C@@H](C)[C@H]1[C@@H]2OC(=O)/C=C/c1ccccc1`: 74.7% (inactive).
The same measure for `O=C(Nc1ncc(Cc2ccccc2)s1)c1cc(-c2ccccc2)nc2ccccc12`: 98.2% (inactive); for `O=c1cc(-c2nccc3c2[nH]c2ccccc23)c2cc(Cl)ccc2o1`: 29.6% (inactive); for `O=C(CN1C(=O)NC2NC(=O)NC21)N/N=C/c1cccc([N+](=O)[O-])c1` (centres undefined): 111% (inactive).
The same measure for `CCCCCCCCCCCCCC[n+]1ccc2c(C)c3c(c(C)c2c1)c1cc(O)ccc1n3CC`: -89% (active); for `C=C(C)[C@@H]1CCC[C@]2(C(=O)OC)CC[C@]3(C)[C@@H](CC[C@@H]4[C@@]5(C)CCCNC(C)(C)[C@@H]5CC[C@]43C)[C@@H]12`: 94.1% (inactive); for `COc1cc2c(cc1-c1c(C)noc1C)ncc1nc(C3CCOCC3)n(C3CCC(OC(F)F)CC3)c12` (centres undefined): 75.8% (inactive).
Regarding `O=C1CCC(C(=O)N/N=C/c2ccc([N+](=O)[O-])cc2)N1` (centres undefined), the growth was 102% (inactive).
The value for `COc1cc(C(=O)/C=C/c2c(-c3cccs3)nc3sc(C)cn23)cc(OC)c1OC` was 5.96% (active); that for `O=C(NS(=O)(=O)c1ccccc1)n1cc(-c2ccncc2)c(-c2cc(O)cc(Cl)c2)n1` was 104% (inactive).
The value for `COC(CCP(=O)(c1ccccc1)c1ccccc1)(C(=O)c1ccccc1)c1ccccc1` (centres undefined) was 71.3% (inactive); that for `Cn1nc(-c2ccc(Cl)cc2)nc2c(=O)n(C)c(=O)nc1-2` was -82.6% (active).
The same measure for `CC1(C)CCC[C@]23C(=O)O[C@](O)(C(=O)C4=C[C@@](C)(/C=C/CCCc5ccc6ccc7cccc8ccc5c6c78)CC[C@@]42O)[C@@H]13`: -85.5% (active); for `COc1ccc(C2=C/C(=C\c3ccccc3O)C(=O)N2Cc2ccccc2)cc1`: 83.9% (inactive).
